# Experimental data from PubChem BioAssay AID652126 (The Scripps Research Institute Molecular Screening Center, 2013).
# The campaign covered roughly 370,000 compounds. About 3,700 (1%) were called active. The sample as a whole holds a higher share of actives than the screen did. Unmarked numbers belong to inactive results.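 Rule for the calls: active = activation above the mean over all tested compounds plus 3 SD (cut at about 0.9% in these data); inactive = the rest.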
# Tested on: Nuclear hormone receptor DAF-12 (Strongyloides stercoralis)
# Experiment: S. stercoralis DAF-12 nuclear receptor activators, primary screen, cell-based, luminescence, HEK293, GRIP1 co-expression, lit1-tk-luc (AID 652126);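 note: 0% = DMSO-only wells and 100% = 3 µM delta7-dafachronic acid wells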
# Conditions: HEK293 ssDAF-12/GRIP1 lit1-tk-luc reporter, at 6.8 µM, active compounds read high, % of 3 µM dafachronic acid response
row,Compound,activation
1,Cc1ccc(NC(=O)CN2CCc3ccccc3C2)cc1C,1.3% (active)
2,C=CCN(Cc1ccc2c(c1)OCO2)C(C#CC1CC1)C(C)(C)C (stereo not drawn),-1.38%
3,Cc1cccc(NC(=O)C[C@H]2CC[C@H]3[C@@H](COc4ccc(NC(=O)Nc5ccccc5)cc4C(=O)N3C)O2)c1,-1.84%
4,Nc1[nH]c(/C=C2/CCCCC2n2[nH]c(=O)n(-c3ccccc3)c2=O)c(Cc2ccccc2)[n+]1Cc1ccccc1 (stereo not drawn),-1.51%
5,CC(C)N1CCCCC(NC(=O)C(C)(C)C)C1=O (stereo not drawn),-1.27%
6,CC(c1nnc(SCC(=O)Nc2sccc2C#N)n1-c1ccc(Cl)cc1)N(C)C (stereo not drawn),-0.72%
7,CCN(Cc1ccccc1)C(=O)CSc1nc(C)cc2c1C(=O)OC2,-0.86%
8,COC(=O)[C@]12C[C@H](CC(=O)N3CCOCC3)C(=O)N(Cc3ccc(Cl)cc3Cl)C1=C[C@H](C(C)C)O[C@@H]2C1CC1,-0.42%
9,CC1CCCCC1NC(=O)c1cc(=O)[nH]c2ccccc12 (stereo not drawn),-0.66%
10,Cc1ccc(NC(=O)N2CCC(O)(c3cccnc3)CC2)cc1,-1.43%
11,Cc1ccc(NC(=O)Nc2cccnc2)cc1,1.08% (active)
12,CSc1nc(C)nc(C2CC2)c1C#N,-1.49%
13,CN(CCc1ccccc1)C(=O)Cn1nc(-c2ccccc2)ccc1=O,-0.4%
14,O=C(N/N=C/c1sc(N2CCCCC2)nc1-c1cccs1)c1cccnc1,-1.2%
15,CCC(CO)Nc1cccc2c1S(=O)(=O)N(Cc1cn(Cc3ccccc3C(F)(F)F)nn1)Cc1ccccc1O2 (stereo not drawn),-1.78%
16,O=S1(=O)c2ccc(N3CCN(Cc4ccccc4F)CC3)cc2Oc2ccccc2CN1Cc1cn(Cc2ccc(Cl)cc2)nn1,-1.5%
17,CC(C)CNC(=O)OCc1cn(Cc2ccc(F)cc2)nn1,-0.96%
18,O=C(O)C1CCN(c2ccc([N+](=O)[O-])cc2[N+](=O)[O-])CC1,1.84% (active)
19,Cn1c(NC(=O)c2ccccc2)nc2ccccc21,1.7% (active)
20,COc1ccc(/C=C2\CC3(OC(C)=O)CCCN2C3)cc1 (stereo not drawn),-1.25%
21,N#CCCN(C(=O)COC(=O)C1CCN(c2ccc(C(F)(F)F)cn2)CC1)c1ccc(F)cc1,-1.01%
22,COCC(=O)N[C@@H]1C[C@@H]2O[C@@H](CO)CC[C@@H]2O[C@@H]1CCc1ccc(-c2ccccc2)cc1,-1.17%

row,Compound,activation
1,O=C(c1ccccc1)c1cc(-c2ccccn2)c(N2CCOCC2)s1,-1.53%
2,CCCOc1ccc(Oc2c(Cl)cnn(Cc3cccc4ccccc34)c2=O)cc1,-1.41%
3,COC(CNC(=O)[C@H](Cc1ccccc1)NC1(C(=O)NC2CCCCC2)CCCCC1)OC,-1.29%
4,CCOc1cc(C)c(S(=O)(=O)NCc2ccccn2)cc1C,0.98% (active)
5,COc1cccc(/C=C2\CC3(OC(C)=O)CCCN2C3)c1 (stereo not drawn),-1.47%
6,CN(CCO)S(=O)(=O)c1ccc2c(c1)C(=O)c1cc(S(=O)(=O)N(C)CCO)ccc1-2,-1.38%
7,COc1ccccc1C(=O)N/C(=C/c1ccco1)C(=O)Nc1ccc(C(=O)O)cc1,1.14% (active)
8,O=C(O)c1cccc(S(=O)(=O)N2CC=C(c3ccccc3)CC2)c1,-1.29%
9,COC(=O)[C@H](C(C)C)N1CCc2nnn(Cc3ccc(C)cc3)c2-c2ccccc2S1(=O)=O,-1.89%
10,CCCCCN1CCCCC(NC(=O)C(C)CCC)C1=O (stereo not drawn),-1.23%
11,COc1ccc(-n2c(SCC(=O)Nc3ccccc3-c3ccccc3)nnc2-c2cccnc2)cc1,-1.34%
12,COc1ccc(C(=O)NCC[N+](C)(C)C)cc1,-0.25%
13,Cc1ccc2cc(/C=N/Nc3ccc(C(=O)O)cc3)c(Cl)nc2c1,0.95% (active)
14,COc1ccc(CC(=O)NCc2nnc(SCC(=O)Nc3ncc(C)s3)n2C)cc1,-1.52%
15,O=C1Nc2ccccc2OC1CC(=O)N1CCCCCCC1 (stereo not drawn),-0.55%
16,COc1ccc(C(=O)OCCN(C)C2CN(Cc3cn(Cc4cccc(C)c4)nn3)S(=O)(=O)C2)cc1OC (stereo not drawn),-0.78%
17,CCOC(=O)[C@]12CCCC=C1N(CCCOC)C(=O)[C@@H]2CC(=O)N1CCOCC1,-1.03%
18,CCC(C)(C)NC(=O)c1cc([N+](=O)[O-])ccc1N1CCCCC1,-1.32%
19,Cc1cccc(NC(=O)/C=C/c2ccc3c(c2)OCO3)n1,1.53% (active)
20,CCC(C)C(=O)Nc1cc([N+](=O)[O-])ccc1Cl (stereo not drawn),-1.16%
21,Cc1ccnc(-n2sc3ccccc3c2=O)n1,0.16%
22,C=CCN1C(=O)[C@@H](CC(=O)N2CCN(C(=O)c3ccco3)CC2)[C@]2(C(=O)OC)CCCCC=C12,-0.85%

row,Compound,activation
1,CC(C)C(=O)Nc1oc(-c2ccccc2)cc1C#N,-1.13%
2,COc1ccccc1CNC(=O)C1CCN(c2nc3ccccc3o2)CC1,-1.15%
3,COc1cccc(N(C)C(=O)[C@@H](C)[C@@H](O)c2ccc3ccccc3c2)c1,-1.07%
4,CCCNC(=O)Nc1ccc2c(c1)C(=O)N(C)[C@H]1CC[C@H](CC(=O)NCC3CCCCC3)O[C@@H]1CO2,-1.84%
5,CC(CCN1CCC(C(O)(c2ccccc2)c2ccccc2)CC1)Oc1ccc(Cl)cc1 (stereo not drawn),-0.71%
6,COC(=O)C(C)Oc1ccc2c(-c3cccc([N+](=O)[O-])c3)cc(=O)oc2c1 (stereo not drawn),-1.35%
7,Cc1ccc(SCCC(=O)NC(C(C)C)C(C)C)cc1,-1.68%
8,C=CCn1c(SCC(=O)NCC2CCCO2)nc2sc(C)c(C)c2c1=O (stereo not drawn),2.74% (active)
9,CCc1cc(C(c2ccccc2OC)N2CCOCC2)c(NC(=O)c2ccccc2)s1 (stereo not drawn),-1.1%
10,COC1=C[C@H](C(=O)NCCNC(C)=O)[C@H](C)[C@@H](c2ccccc2)CC1=O,-1.26%
11,COc1cccc(C(=O)OCc2cc(=O)oc3c(C)c(C)ccc23)c1OC,1.06% (active)
12,C=CCN1C(=O)[C@@H](CC(=O)NCC2CCCCC2)[C@]2(C(=O)OC)CCCCC=C12,-1.59%
13,CCCC1CCC2(CCCN2CCOC(=O)NCc2ccccc2)CC1 (stereo not drawn),-2.14%
14,Cc1c[nH]c2cccc(-c3ccc(Cl)cc3)c12,-0.3%
15,O=C(Oc1ccc(-c2nc(-c3ccccn3)no2)cc1)c1ccccc1,-0.56%
16,Cc1nn(CCOc2ccccc2)c(=O)n1-c1ccccc1F,1.79% (active)
17,Cc1c(C(=O)Nc2ccccn2)oc2ccc(Br)cc12,1.84% (active)
18,CCCCOCCCNC(=O)C[C@H]1C[C@@]2(C(=O)OC)C(=C[C@H](C(C)(C)C)O[C@@H]2C)N(CCc2ccc(OC)c(OC)c2)C1=O,-1.19%
19,Cc1noc(C)c1/C=N/Nc1ccc2ccccc2n1,1.61% (active)
20,CC1CC(C)CN(CCCNC(=O)c2csc3c2CCCCC3)C1 (stereo not drawn),-1.8%
21,O=C(CCS(=O)(=O)c1ccccc1)Nc1ccc(Cl)c(Cl)c1,-1.34%
22,CC(C)CNS(=O)(=O)CC1NCCc2ccccc21 (stereo not drawn),-0.28%

row,Compound,activation
1,O=C(CSc1nnc(-c2cccc(Cl)c2)n1Cc1ccco1)Nc1ccc(OCc2ccccc2)cc1,-1.14%
2,CCCCCCCCNS(=O)(=O)/C=C/c1cc(C)ccc1CNC(=O)OC(C)(C)C,-2.15%
3,FC(F)(F)c1cccc(NC(=S)OC2CCC23CCC(c2ccccc2)CC3)c1 (stereo not drawn),-0.81%
4,CN[C@H]1C[C@H]2c3cc(N4CCOCC4)ccc3CCN2C[C@H]1[C@H](C)O,-1.27%
5,CC(C)(C)c1cnnn1-c1ccc([N+](=O)[O-])cc1,-1.44%
6,Cn1c(=NC(=O)c2ccco2)sc2cccc(F)c21,2.16% (active)
7,CCc1ccc(NC(=O)CC2C(=O)NCCN2C(=S)Nc2ccccc2)cc1 (stereo not drawn),-1.42%
8,CCOC(=O)CSc1ncc(-c2cccc(Cl)c2)cn1,-1.41%
9,O=C(CN1CCC(NC(=O)NCc2ccccc2)CC1)Nc1ccc2c(c1)OCCO2,-1.37%
10,O=C(Nc1ccccc1C(=O)N1CCOCC1)c1ccc(Cl)cc1,-1.32%
11,CC(C)C(=O)Nc1ccc2c(c1)oc1ccccc12,1.28% (active)
12,Brc1ccc2nc(-c3ccccc3)c(Cc3ccccc3)n2c1,-0.45%
13,O=C(CCCCCN1C(=O)C2C3C=CC(C3)C2C1=O)Nc1ccccc1 (stereo not drawn),-1.12%
14,O=C(Nc1ccccc1)Nc1nc2ccccc2s1,2.17% (active)
15,C=CCN1[C@@H](Cc2ccccc2)COc2cccc(N3CCSCC3)c2S1(=O)=O,-1.93%
16,Clc1ccc(Nc2nc(-c3cccs3)cs2)nc1,1.83% (active)
17,O=C(NC1CCCCN(Cc2ccc(Cl)cc2)C1=O)c1ccc(Br)cc1 (stereo not drawn),-1.36%
18,Cn1c(SCC(=O)c2ccccc2)ncc(C(=O)Nc2ccc(F)cc2)c1=O,-0.84%
19,Cc1ccc(-c2nnc(-n3nnc4ccccc43)c3ccccc23)cc1,-1.26%
20,O=C(NCc1ccco1)C1CCCN(S(=O)(=O)c2ccc(Cl)s2)C1 (stereo not drawn),0%
21,Cc1cccc(-n2c(O)c(C=Nc3ccccc3N)c(=O)[nH]c2=O)c1,1.8% (active)
22,C=CCN1C(C(=O)OC)CN(Cc2cn(Cc3ccccc3)nn2)CCS1(=O)=O (stereo not drawn),-1.67%
